PNC inhibitor = blocks assembly of the perinucleolar compartment. PC3M PTB-GFP, PNC prevalence imaging, 16 h; active compounds read low. activity change (PNC), negative = inhibition, % at 10 µM. actives 3.1% (n = 140,000). AID 2417;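 active = readout at or below -70, meaning at least 70% loss of cells showing the perinucleolar compartment, a nuclear body marking cancer cells; inconclusive = readout between -30 and a set limit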
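Read-out is percentage of cells bearing a perinucleolar compartment, from automated 20x imaging of fixed, Hoechst-stained PC3M PTB-GFP cells. Cells were seeded 4 h, then exposed 16 h to compound (23 nl of library stock) in duplicate plates.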
IMPase cell inh = IMPase inhibition in cells; inhibition (IP1 accumulation), % at 46.1 µM; 120,000 tested, under 10 active; CHO-M1 cells, IP1 accumulation, HTRF TR-FRET ratio; P97697; active = well fitted curve in the direction sought with a large enough effect in the signal ratio, not every such curve was filed as active; inconclusive = small, poorly fitted or top-dose-only effect, or a change in a side signal; inactive = no such curve, though single readings can be large or run the other way; the % refers to the signal ratio;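 note: cells stimulated with carbachol in lithium chloride buffer; higher means more IMPase inhibition seen as more IP1 and lower FRET ratio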
Target sequence (P97697 whole entry, looked up): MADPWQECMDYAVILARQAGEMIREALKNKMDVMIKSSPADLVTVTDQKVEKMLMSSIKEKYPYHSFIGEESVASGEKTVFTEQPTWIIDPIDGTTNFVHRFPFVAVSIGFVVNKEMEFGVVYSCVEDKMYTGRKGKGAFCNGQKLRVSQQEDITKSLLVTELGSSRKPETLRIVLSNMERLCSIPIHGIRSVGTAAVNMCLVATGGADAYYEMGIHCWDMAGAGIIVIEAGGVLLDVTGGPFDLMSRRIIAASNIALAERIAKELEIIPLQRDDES
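Seeded CHO-M1 cells were dosed with compound at up to 46 uM, stimulated with carbachol for 30 min, then lysed in IP-One detection reagents. Higher IP1 lowers the TR-FRET signal.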
HPGD inh = inhibitors of human 15-hydroxyprostaglandin dehydrogenase (HPGD). P15428. purified HPGD, NADH fluorescence kinetic, PGE2 substrate. Potency, µM, hits mostly inhibitors. actives 4.3% (n = 150,000). AID 894
Target sequence (P15428 whole entry, looked up): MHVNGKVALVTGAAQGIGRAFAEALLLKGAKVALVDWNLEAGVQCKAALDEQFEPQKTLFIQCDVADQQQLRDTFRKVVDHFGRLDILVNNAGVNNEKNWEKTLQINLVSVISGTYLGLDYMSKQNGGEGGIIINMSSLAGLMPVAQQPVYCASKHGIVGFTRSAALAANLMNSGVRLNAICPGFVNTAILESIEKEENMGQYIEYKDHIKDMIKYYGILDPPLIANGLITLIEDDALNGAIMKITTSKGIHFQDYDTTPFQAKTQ
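20 nM HPGD preincubated 15 min at room temperature with compound in 50 mM Tris-HCl pH 8, 0.01% Tween 20. Started with 1 mM NAD+ and 30 uM prostaglandin E2; NADH fluorescence (360/450 nm) read 5 times over 30-s intervals, last minus first.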
IMPase Li cell = cell-permeable IMPase inhibitors with lithium potentiation. CHO-M1 cells, IP1 TR-FRET (IP-One), carbachol + lithium. Potency, µM (series often up to 59.4 µM), actives largely listed as inhibitors. actives 0.35% (n = 210,000). AID 1457; active = well fitted inhibition curve with a large enough effect; inconclusive = small, poorly fitted or top-dose-only effect; inactive = no such curve, though single readings can be large or run the other way;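 note: IP1 builds up when IMPase is blocked and the TR-FRET signal falls; nearly all actives have a fitted effect of over 50% in size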
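Readout is a homogeneous TR-FRET IP1 immunoassay (Ex 320, Em 665 and 620), where raised cytosolic IP1 lowers signal. Cells were CHO-M1 treated 30 min at 37C with test compounds plus a little lithium; AC50 values came from Hill-equation fitting.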
ALDH1A1 block = blocks purified human ALDH1A1 activity; Purified ALDH1A1, NADH fluorescence, propionaldehyde substrate; Potency, µM (doses to about 75.3 µM), hits mostly inhibitors; P00352; actives 7.3% (n = 220,000)
A number is an active result; [ ] = another dose, or the depositor's remark. Rows were chosen to be rich in hits. Some 11% of all compounds tested hit in one or more screens of this group. Unless noted, calls come from the whole dose curve; as a rule, active = well fitted inhibition curve with a large enough effect (not every such curve was filed as active); inconclusive = small, poorly fitted or top-dose-only effect, or another doubt; inactive = no such curve, though single readings can be large or run the other way.

COC(=O)CSc1nc2c(c(=O)n(C)c(=O)n2C)n1CCC(C)C was read as PNC inhibitor inconclusive, IMPase cell inh inactive, HPGD inh 14µM, IMPase Li cell inactive and ALDH1A1 block 13µM.
CC(=O)Nc1ccc(Oc2ccc(-c3noc(C)n3)cc2)cc1 was read as PNC inhibitor inactive, IMPase cell inh inactive, HPGD inh 7.9µM, IMPase Li cell inactive and ALDH1A1 block inactive.
For Cc1[nH]c2ccccc2c1C(=O)CSc1n[nH]c(N)n1 the results were IMPase Li cell inactive and ALDH1A1 block inactive.
C=CCn1c(SCC(=O)N2CCN(c3ccc(F)cc3)CC2)nnc1-c1cccs1 was read as PNC inhibitor -96, IMPase cell inh inactive, HPGD inh inactive, IMPase Li cell inconclusive and ALDH1A1 block inconclusive.
For NC(=O)/N=N/C(N)=O the results were HPGD inh 10µM, IMPase Li cell inactive and ALDH1A1 block 0.447µM.
CCN1C(=O)/C(=C\c2ccc(-c3ccc([N+](=O)[O-])cc3OC)o2)SC1=Nc1cccc(C(=O)O)c1 was read as IMPase Li cell inactive and ALDH1A1 block 0.63µM.
Screening Cc1ccc(/C=C(\NC(=O)c2ccccc2)C(=O)NCCc2ccccn2)o1 returned PNC inhibitor inactive, HPGD inh inactive, IMPase Li cell inactive and ALDH1A1 block 22µM.
`O=C(O)/C=C\C(=O)Nc1ccc2c(c1)C(=O)c1cc(F)ccc1-2` gave HPGD inh inactive, IMPase Li cell inactive and ALDH1A1 block inconclusive.
`CC(=O)N1CCC2(CC1)CN(Cc1ccc(C#N)cc1)C2` gave HPGD inh inactive, IMPase Li cell inactive and ALDH1A1 block inactive.
Screening Cn1c(SC/C=C/c2ccccc2)nnc1-c1ccco1 returned PNC inhibitor -100, IMPase cell inh inactive, HPGD inh inactive, IMPase Li cell inactive and ALDH1A1 block inconclusive.
For O=C(CC(c1ccccc1)c1ccccc1)NCC1CCCO1 (stereo not given) the results were PNC inhibitor inactive, IMPase cell inh inactive, HPGD inh 7.94µM, IMPase Li cell inactive and ALDH1A1 block inactive.
`O=C(NCCOC(=O)c1cccs1)c1cccnc1` gave PNC inhibitor inactive, IMPase cell inh inactive, HPGD inh inactive, IMPase Li cell inactive and ALDH1A1 block inconclusive.
CC(=O)NCCNc1nc(-c2ccccc2C(F)(F)F)nc2ccccc12 was read as HPGD inh inactive, IMPase Li cell inactive and ALDH1A1 block inactive.
For COC(=O)NC(CCc1ccccc1)C(C(=O)OC)C(=O)OC (stereo not given) the results were HPGD inh inactive, IMPase Li cell inactive and ALDH1A1 block inactive.
`COC(=O)c1c(NC(=O)CN2CCC3(O)CCCCC3C2c2ccc(OC)cc2OC)sc(C)c1C` (stereo not given) gave PNC inhibitor inactive, IMPase cell inh inactive, HPGD inh 20µM, IMPase Li cell inactive and ALDH1A1 block 2.5µM.
CCN(CC)C(=O)C1CCCc2c1[nH]c1ccc(Cl)cc21 (stereo not given) was read as PNC inhibitor -93, IMPase cell inh inactive, HPGD inh inactive, IMPase Li cell inactive and ALDH1A1 block inactive.
`CCCCC1=CC2=C(OC(C)=O)C(=O)C(C)(OC(=O)c3ccco3)C(=O)C2=CO1` (stereo not given) gave HPGD inh inactive, IMPase Li cell inactive and ALDH1A1 block inactive.
`CC(C)CCn1c(COc2ccccc2)n[nH]c1=S` gave IMPase Li cell inactive and ALDH1A1 block inactive.
For Cc1nc(NC(=O)c2cccnc2)ccc1Br the results were PNC inhibitor inconclusive, IMPase cell inh inconclusive, HPGD inh inactive, IMPase Li cell inactive and ALDH1A1 block inactive.
For COc1ccc(COc2ccsc2C(=O)Nc2ccc(Cl)c(Cl)c2)cc1 the results were PNC inhibitor inactive, IMPase cell inh inactive, HPGD inh inactive, IMPase Li cell inactive and ALDH1A1 block inactive.
CN(C)C(=O)C1C2NC(=S)N(c3cccc(Cl)c3)C1(C)Oc1ccc(Cl)cc12 (stereo not given) was read as IMPase Li cell inactive and ALDH1A1 block inactive.
For c1ccc(OCc2nn3c(Cn4nnc5ccccc54)nnc3s2)cc1 the results were PNC inhibitor inactive, IMPase cell inh inactive, HPGD inh 8.9µM, IMPase Li cell inactive and ALDH1A1 block 7.9µM.
O=C(NCc1cccs1)O[C@H]1C[C@H]2CC[C@@H]1C2 was read as HPGD inh inactive, IMPase Li cell inactive and ALDH1A1 block inactive[13.5 µM].
Screening O=C(Nc1ccc(Cc2ccncc2)cc1)c1cccc([N+](=O)[O-])c1 returned PNC inhibitor inactive, HPGD inh 1.4µM, IMPase Li cell inactive and ALDH1A1 block inactive.
For COc1ccc2cc(S(=O)(=O)N3CCCCC3)ccc2c1S(=O)(=O)N1CCCCC1 the results were PNC inhibitor inconclusive, IMPase cell inh inactive, HPGD inh inactive, IMPase Li cell inactive and ALDH1A1 block 0.18µM.
Screening COc1ccc(C(=O)Nc2sc3c(c2C#N)CCN(C(C)=O)C3)cc1 returned IMPase Li cell inactive and ALDH1A1 block inconclusive.
Screening Cc1sc2nc(C3CC3)nc(SCC(=O)N3CCc4ccccc4C3)c2c1C returned PNC inhibitor inconclusive, IMPase cell inh inactive[1.84 µM], HPGD inh inconclusive, IMPase Li cell inactive and ALDH1A1 block 14µM.
`CCn1c(SCc2ccccc2)nnc1C1CCCCC1` gave PNC inhibitor inactive, IMPase cell inh inactive and ALDH1A1 block inconclusive.
O=C(CN(c1ccccc1)S(=O)(=O)c1ccccc1)NCCSCc1ccco1 was read as PNC inhibitor inactive, IMPase cell inh inactive, HPGD inh inactive, IMPase Li cell inactive and ALDH1A1 block 10µM.
`COc1cc(-c2nc3c(c(C)nn3-c3ccccc3)c3cc(OC)c(OC)cc23)ccc1O` gave PNC inhibitor -109, IMPase cell inh inactive, HPGD inh inconclusive, IMPase Li cell inactive and ALDH1A1 block inconclusive.
`CCCCCCCC/C=C\CCCCCCCCOC[C@H](COP(=O)([O-])OCC[N+](C)(C)C)OC(C)=O` gave HPGD inh inactive, IMPase Li cell inactive and ALDH1A1 block inactive.
COc1ccc(/C(O)=C2/C(=O)C(=O)N(CC3CCCO3)C2c2ccc(O)c(OC)c2)cc1 (stereo not given) was read as IMPase Li cell inactive and ALDH1A1 block inconclusive.
For CCNc1ncc2nc(-c3ccc(F)cc3)c(=O)n(Cc3ccc(F)cc3)c2n1 the results were IMPase Li cell inactive and ALDH1A1 block inconclusive.
Cn1c(N)c(C(=O)COC(=O)c2ccnc3ccccc23)c(=O)n(C)c1=O was read as PNC inhibitor -85, HPGD inh inconclusive, IMPase Li cell inconclusive and ALDH1A1 block inactive.
Screening CC(O)/C=C/C1OC(=O)CC1Nc1ccc(C=O)cc1 (stereo not given) returned IMPase Li cell inactive and ALDH1A1 block 0.447µM.

Screening data: PubChem, National Center for Advancing Translational Sciences (NCATS)
